System: Vero E6 infected with SARS-CoV-2
Assay: inhibition of SARS-CoV-2 cytopathic effect; higher = more antiviral protection, active = above 15
Settings: 48 h

Measured: inhibition of SARS-CoV-2 cytopathic effect

Cc1cccc(C)c1NC(=O)CN1CCN(CCCC(c2ccc(F)cc2)c2ccc(F)cc2)CC1 [lidoflazine]
inactive: 1 nM -2.3% | 8.33 nM 0.7% | 100 nM 0.47% | 833.33 nM -1.87% | 10000 nM -10.2%

C#Cc1cccc(Nc2ncnc3cc4c(cc23)OCCOCCOCCO4)c1 [icotinib]
inactive: 1 nM 1.1% | 8.33 nM 0.11% | 100 nM -1.65% | 833.33 nM -2.37% | 10000 nM -5.92%

CN[C@@H]1[C@H](O[C@H]2[C@H](O[C@H]3[C@H](O)[C@@H](O)[C@H](NC(=N)N)[C@@H](O)[C@@H]3NC(=N)N)O[C@@H](C)[C@]2(O)CO)O[C@@H](CO)[C@H](O)[C@H]1O [dihydrostreptomycin]
inactive: 1 nM 0.2% | 8.33 nM -0.04% | 100 nM -0.21% | 833.33 nM 0.85% | 10000 nM -0.41%

Oc1ccc2c3c1O[C@H]1c4oc5ccccc5c4C[C@@]4(O)[C@@H](C2)N(CC2CC2)CC[C@]314 [naltriben]
inactive: 1 nM 0.92% | 8.33 nM -0.89% | 100 nM 0.12% | 833.33 nM -0.45% | 10000 nM -2.94%

COC(=O)C1=C(C)NC(C)=C(C(=O)OCCN(C)Cc2ccccc2)C1c1cccc([N+](=O)[O-])c1 (stereo not given) [nicardipine]
inactive: 1 nM 0.9% | 8.33 nM 0.28% | 100 nM 0.23% | 833.33 nM -0.11% | 10000 nM -1.36%

COc1ccccc1OCC(O)CNC(C)C (stereo not given) [moprolol]
inactive: 1 nM -0.33% | 8.33 nM -2.22% | 100 nM -0.82% | 833.33 nM -3.01% | 10000 nM -2.72%
